The assay deals with S6K1. The following applies: concentration: 1 μM,replicates: in singlicate; n = 1.
`COc1cccc(C2=C(Nc3cccc(Cl)c3)C(=O)NC2=O)c1` [SB-341556]: the “%Inh” value came to 23%.

Consider `CCn1c(-c2nonc2N)nc2cncc(CNC3CCNCC3)c21.Cl` [SB-747651], for which the “%Inh” value is reported as 60%.

Regarding `Cn1ccc2ncnc(Oc3ccc(NC(=O)Nc4cncc(C(F)(F)F)c4)c(Cl)c3)c21`, the “%Inh” value is given as 0%.

For `CN(c1ccccc1CNc1nc(Nc2ccc3c(c2)CC(=O)N3)ncc1C(F)(F)F)S(C)(=O)=O`, the “%Inh” value came to 22%.

For the compound `COc1cccc(CNC(=O)NC2CCN(c3ccnc(Nc4cc(OC)c(OC)c(OC)c4)n3)C2)c1` (stereo not shown) [GSK1379765], the “%Inh” value stood at 14%.

As for `COc1cc(Nc2nccc(N3CCC(NC(=O)c4cccc(C#N)c4)C3)n2)cc(OC)c1OC` (stereo not shown) [GSK1379751], the “%Inh” value came out at 0%.

With `COc1cc2nccc(Nc3ccc(Oc4ccccc4)cc3)c2cc1OC.Cl` [GI261656], the “%Inh” value is 0%.

Consider `O=C(Nc1cccc(C(F)(F)F)c1)c1cccc(Oc2ccc3nccn3n2)c1`, for which the “%Inh” value came out at 2%.

In the case of `Nc1nccc(-c2ccc3c(N)n[nH]c3c2)n1` [GSK1034945], the “%Inh” value amounted to 1%.

On to `C[C@@H](Oc1cc(-n2cnc3cc(-c4cnn(C)c4)ccc32)sc1C(N)=O)c1ccccc1Cl` [GSK580432], for which the “%Inh” value was determined as 0%.

In the case of `CCNCC(Cc1ccccc1)NC(=O)c1cc(Br)c(-c2ccnc3[nH]ccc23)s1.Cl.Cl` (stereo not shown) [GSK1383280], the “%Inh” value worked out at 67%.

On to `O=C(Nc1ccc(Oc2ccc3nc(NC(=O)C4CC4)cn3n2)c(F)c1)c1cccn(-c2ccccc2)c1=O`, for which the “%Inh” value came out at 0%.

Take `N#Cc1cccc(C(=O)NC2CCN(c3ccnc(Nc4ccc(F)cc4)n3)C2)c1` (stereo not shown) [GSK1379708]: the “%Inh” value is given as 1%.

Consider `CSc1nccc(-c2c(-c3ccc(F)cc3)ncn2CCCN2CCOCC2)n1.Cl` [SB-217146], for which the “%Inh” value worked out at 17%.

Regarding `COc1cccc(OC)c1C(=O)Nc1cccc(-c2nn3ccccc3c2-c2ccnc(Nc3cccc(F)c3)n2)c1` [GSK361065], the “%Inh” value worked out at 0%.

For the compound `O=C(NOCC1CC1)c1cc(Br)c(F)c(F)c1Nc1ccc(I)cc1Cl`, the “%Inh” value is recorded as 19%.

For the compound `Cc1ccc(CC(=O)N2CCc3cc(-c4cn(C)c5ncnc(N)c45)ccc32)cc1` [GSK2634758], the “%Inh” value stood at 5%.

As to `CC(C)c1nc(-c2cccc(NS(=O)(=O)c3ccccc3)c2)c(-c2ccnc(Nc3ccc4c(c3)CN(C)CC4)n2)s1` [GSK1649598], the “%Inh” value is 66%.

In the case of `Cc1ccc(C(=O)Nc2ccc(Oc3ccc4nc(NC(=O)C5CC5)cn4c3)c(F)c2)c(=O)n1-c1ccccc1`, the “%Inh” value is 9%.

Regarding `c1ccc(Oc2ccc(Nc3ccnc4ccc(-c5ccccn5)cc34)cc2)cc1` [GW407034], the “%Inh” value came to 2%.

Turning to `O=C(Nc1n[nH]c2cc(-c3ccco3)ccc12)C1CC1` [SB-737447], the “%Inh” value turned out to be 4%.

Consider `C[C@@H]1CNc2c(sc3ccc4nc(-c5ccc(O)cc5)ccc4c23)C(=O)N1`, for which the “%Inh” value is listed as 6%.

On to `CCn1c(-c2nonc2N)nc2cncc(Br)c21` [SB-738004], for which the “%Inh” value was determined as 45%.

`CS(=O)c1ccc(-c2coc3ccc(-c4n[nH]c(=O)o4)cc23)cc1` (stereo not shown): the “%Inh” value amounted to 3%.

Take `CN1CCN(CCCNc2nccc(-c3c(-c4ccc(F)cc4)nn4cc(C(N)=O)ccc34)n2)CC1` [GW622475]: the “%Inh” value was 8%.

Turning to `CC(C(=O)NC1CCN(c2ccnc(Nc3ccc(F)cc3)n2)C1)c1ccc(Cl)cc1` (stereo not shown) [GSK1379713], the “%Inh” value came to 0%.

Turning to `CC(=O)c1c(-c2ccncc2)[nH]c(-c2ccncc2)c1C` [GW493036], the “%Inh” value was 6%.

`CS(=O)(=O)c1cccc(CNc2nc(Nc3ccc4c(c3)[C@@H]3C[C@@H]4CNC3=O)ncc2C(F)(F)F)c1`: the “%Inh” value was found to be 0%.

Consider `FC(F)(F)c1cc(Br)cc(Nc2nccc(-c3cnn4ncccc34)n2)c1` [GW810578], for which the “%Inh” value is 4%.

For the compound `CC(=O)Nc1ccc(-c2cc3ncnc(SCC(=O)O)c3s2)cc1`, the “%Inh” value is on record as 0%.

`NC(=O)Nc1sc(-c2ccc(F)cc2)cc1C(N)=O` [GW789449]: the “%Inh” value is on record as 3%.

As to `CN(c1cccc(CNc2nc(Nc3ccc4c(c3)CC(=O)N4)ncc2C(F)(F)F)c1)S(C)(=O)=O`, the “%Inh” value is 42%.

Regarding `COC(=O)Nc1nc2cc(Oc3ccc(NC(=O)Nc4cc(C(F)(F)F)ccc4Cl)cc3)ccc2[nH]1.Cl` [GW697465], the “%Inh” value is on record as 23%.

On to `COc1ccc(Nc2nccc(N3CCC(NC(=O)c4cccc(C#N)c4)C3)n2)cc1` (stereo not shown) [GSK1379730], for which the “%Inh” value was 0%.

Values taken from PMC5540273 (PLoS ONE, 2017).
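Note: KINOMEscan kinase panel screen.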
